The nature of experiment [1]: AP1 Signaling Pathway (AID 357; active = well fitted curve in either direction with a large enough effect, not every such curve was filed as active; also: % is scaled to controls: 0 for no effect and ±100 for the full control effect). The following applies: ME-180 AP-1-bla reporter, EGF-induced, beta-lactamase ratio, 5 h; at 38 µM (top of the series). Put shortly: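 ME-180 cells with beta-lactamase reporter under AP-1 response element, stimulated with EC50 EGF; compounds tested in titration series, 5 h at 37 °C. CCF4 substrate added 2.5 h at room temperature; 460/530 nm emission ratio gave %activity and AC50.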

In experiment [2] the target is Glucocorticoid receptor (Homo sapiens) (UniProt P04150). The experiment in a line: GR-GFP Redistribution (AID 450;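 active = compounds whose dose series gives a full or clear partial fitted curve of increased nuclear translocation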; also: potency is read from the fitted curve at half-maximal effect). The following applies: U2OS GR-GFP nuclear translocation, laser cytometry, 2 h.
The target is the same in experiment [3]. The experiment in a line: GR-EFC Redistribution (AID 451; calls by dose curve; also: potency is read from the fitted curve at half-maximal effect). Conditions: CHO-K1 GR-EFC translocation, beta-gal luminescence, 2 h. The method, boiled down: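 CHO-K1 cells stably expressing nuclear-localized β-gal enzyme acceptor and GR fused C-terminally to the enzyme donor fragment; ligand-driven nuclear translocation restores β-gal by complementation. Compounds titrated up to 46 uM final, 2 h at 37 °C; luminescence read.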

Experiment [4] concerns the target 3',5'-cyclic-AMP phosphodiesterase 4B (Homo sapiens) (UniProt Q07343). The experiment in a line: qHTS Assay for Inhibitors of PDE-IV (AID 607; active = well fitted activation curve with a large enough effect in the main read-out, with a control signal flat, not every such curve was filed as active; also: % of control where 0% means no effect). The method, boiled down:
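Live HEK293 cells with a modified cyclic nucleotide-gated (CNG) channel report intracellular cAMP via membrane-potential dye fluorescence (ex 535/em 590 nm). Endogenous PDE-IV was targeted. Compounds were tested at up to 22.9 uM final; RO 20-1724 100 uM served as control.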

Experiment [5] addresses Guanine nucleotide-binding protein G(i) subunit alpha-1 (Homo sapiens) (UniProt P63096). The experiment in a line: qHTS Assay for Inhibitors of RGS12 GoLoco Motif Activity (Green Fluorophore) (AID 879).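 Also: 0% = labeled peptide with Gαi1 and full inhibition = labeled peptide alone without protein; negative values mean loss of peptide binding seen as reduced polarization.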 The method, boiled down:
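A drop in FITC polarization marked displacement of the FITC-tagged RGS12 GoLoco peptide (10 nM) from Gαi1 (50 nM). Compounds were incubated 10 min at room temperature in Tris pH 7.5 buffer containing 150 mM NaCl, 0.1 mM GDP and 0.05% NP40; unlabeled peptide titration served as control.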
(In general: Quantitative high-throughput screening tests each substance at several concentrations.)

For experiment [6], the target named is Cytochrome P450 3A4 (Homo sapiens) (UniProt P08684). The experiment in a line: qHTS Assay for Activators of Cytochrome P450 3A4 (AID 885). Also: nearly all actives have a fitted effect of over 65% in size. Put shortly: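 Using 20nM recombinant human CYP3A4 in potassium phosphate (200mM), substrate Luciferin-PPXE at 25uM, luminescent luciferin detection followed a 60-min RT NADPH reaction; data scaled to 57 uM ketoconazole.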

The target of experiment [7] is Cytochrome P450 2C19 (Homo sapiens) (UniProt P33261). The experiment in a line: qHTS Assay for Inhibitors and Substrates of Cytochrome P450 2C19 (AID 899). Also: % is scaled to controls: 0 for no effect and ±100 for the full control effect; nearly all actives have a fitted effect of over 60% in size. Put shortly:
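In 50mM KPO4, the reaction held 5nM enzyme and KM-level (10uM) Luciferin-H EGE; it ran 60 min at 37C after NADPH regeneration and a 10 min compound preincubation. Luminescence values were scaled to 57uM ketoconazole as complete inhibition.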

Experiment [8] deals with Muscarinic acetylcholine receptor M1 (Rattus norvegicus) (UniProt P08482). The experiment in a line: qHTS Assay for Antagonists of Acetylcholine Muscarinic M1 Receptor: Kinetic Measurement of Intracellular Calcium Response (AID 943). Also: nearly all actives have a fitted effect of over 75% in size. Put shortly: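 Read-out: peak over basal Fluo-4 fluorescence, kinetic at 1 Hz for 4 min after EC80 carbachol (100 nM final). Rat M1-CHO cells, dye loaded 1 h at 37C, compound added 10 min before agonist.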

Experiment [9] addresses Pyruvate kinase (Leishmania mexicana) (UniProt Q27686). The experiment in a line: qHTS Validation Assay for Inhibitors of Leishmania Mexicana Pyruvate Kinase (AID 945).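 Also: 0% = DMSO only neutral control wells.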 The method, boiled down:
(§1)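 Eight-point qHTS titrations in triplicate, data normalized to DMSO neutral control. Reaction: 0.2 nM LmPYK E451W mutant, 0.5 mM PEP, 0.1 mM ADP, 7 mM MgCl2, pH 7.2, one hour at room temperature; luminescent ATP detection.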

In experiment [10] the target is Pyruvate kinase PKM (Homo sapiens) (UniProt P14618). The experiment in a line: qHTS Assay for Activators of Human Muscle Pyruvate Kinase (AID 954; active = well fitted curve in the direction sought with a large enough effect, not every such curve was filed as active;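 also: 0% = uninhibited enzyme and -100% = no enzyme or full thiadiazolimine inhibition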). Put shortly:
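Screening used highly purified human pyruvate kinase M2 under submaximal activity, with PEP at its Km and ADP below Km. After an hour at room temperature, ATP was read by luciferase luminescence.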

For experiment [11], the target named is Pyruvate kinase (Leishmania mexicana) (UniProt Q27686). The experiment in a line: qHTS Validation Assay for Activators of Leishmania Mexicana Pyruvate Kinase (AID 959). The method, boiled down: as §1
The target of experiment [12] is Alpha-galactosidase A (Homo sapiens) (UniProt P06280). The experiment in a line: Counterscreen for Glucocerebrosidase Inhibitors: qHTS Assay for Human alpha-Galactosidase at pH 4.5 (AID 992). Also: 0% is about no effect. The method, boiled down:
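Each compound is preincubated briefly with 2 nM enzyme before substrate addition (80 uM); plates then sit 20 min at ambient temperature, are quenched with 1M NaOH/1M glycine, and read fluorometrically.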
For orientation: A counterscreen serves to expose hits that act by an unwanted route or on another target.

In experiment [13] the target is alpha-glucosidase (Oryza sativa, rice) (UniProt Q653V4). The experiment in a line: Counterscreen for Glucocerebrosidase Inhibitors: qHTS Assay for Rice alpha-Glucosidase at pH 5.0 (AID 997).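 Also: 0% = full activity with enzyme and -100% = basal without enzyme.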 Put shortly: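 Endpoint fluorogenic assay at pH 5.0: compounds (0.7 nM to 77 uM) titrated against 4 nM rice enzyme and 400 uM 4-MU-alpha-glucoside for 20 min at room temperature; NaOH/glycine stop, read ex 365/em 440 nm, Hill-fitted AC50.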

Experiment [14] can be described thus: qHTS Assay for Lipid Storage Modulators (AID 1519; calls by dose curve; as to activity change, negative = inhibition: % is scaled to controls: 0 for no effect and ±100 for the full control effect). Conditions: Drosophila S3 cells, BODIPY lipid droplet/cell ratio, laser cytometry, cells loaded with oleic acid. Put shortly:
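Cells seeded at 5,000 per well were treated with compounds over a concentration series and loaded with oleic acid (400 uM, as added). Lipid droplet fluorescence (488 nm excitation, 500-530 nm channel) was read by laser-scanning cytometry and normalized to 20 uM Triacsin C.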

Experiment [15] addresses DNA repair nuclease/redox regulator APEX1 (Homo sapiens) (UniProt P27695). The experiment in a line: qHTS Validation Assay for Inhibitors of the Human Apurinic/apyrimidinic Endonuclease 1 (APE1) (AID 1705; also: potency is read from the fitted curve at half-maximal effect). Put shortly:
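Activity read as rising fluorescence (598 nm emission, 525 nm excitation) from incision of a TAMRA/BHQ-2 duplex carrying a THF abasic site (50 nM). Compound and enzyme sat 15 min at RT before substrate start; signal change between first and third 60-s reads.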

Experiment [16] can be described thus: Counterscreen for APE1 Inhibitors: Fluorescent Dye Displacement Validation Assay (AID 1707). Also: potency is read from the fitted curve at half-maximal effect. Put shortly: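 Loss of Thiazole Orange fluorescence marks promiscuous DNA binders. The dye (250 nM) is mixed with 50 nM abasic-site dsDNA in pH7.5 Tris buffer containing MgCl2, then compounds are added and emission is read once.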
The target of experiment [17] is Endonuclease 4 (Escherichia coli (strain K12)) (UniProt P0A6C1). The experiment in a line: Counterscreen for APE1 Inhibitors: qHTS Validation Assay for Inhibitors of Endonuclease IV (AID 1708). Also: potency is read from the fitted curve at half-maximal effect. Put shortly:
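Measured as reaction progress, the fluorescence gain between first and third kinetic reads after adding 50 nM TAMRA/BHQ-2 THF duplex to 2 nM enzyme preincubated 15 min with compound; 2 mM MgCl2, pH 7.5.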

Experiment [18] in a line: qHTS for differential inhibitors of proliferation of Plasmodium falciparum line 7G8 (AID 1815).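 Also: parasite growth measured after three days of incubation; plate controls were vehicle wells for no effect and reference inhibitor wells for full effect.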

Results filed as inconclusive are left out. Calls of active or inactive are those of the source. Unless noted, calls follow the shape of the dose curve; as a rule, active = well fitted curve in the direction sought with a large enough effect; inconclusive = small, poorly fitted or top-dose-only effect, or another doubt; inactive = no such curve, though single readings can be large; an effect the other way counts as inactive or inconclusive.

Sequence of Pyruvate kinase (Leishmania mexicana) (Q27686 2-499 E452W): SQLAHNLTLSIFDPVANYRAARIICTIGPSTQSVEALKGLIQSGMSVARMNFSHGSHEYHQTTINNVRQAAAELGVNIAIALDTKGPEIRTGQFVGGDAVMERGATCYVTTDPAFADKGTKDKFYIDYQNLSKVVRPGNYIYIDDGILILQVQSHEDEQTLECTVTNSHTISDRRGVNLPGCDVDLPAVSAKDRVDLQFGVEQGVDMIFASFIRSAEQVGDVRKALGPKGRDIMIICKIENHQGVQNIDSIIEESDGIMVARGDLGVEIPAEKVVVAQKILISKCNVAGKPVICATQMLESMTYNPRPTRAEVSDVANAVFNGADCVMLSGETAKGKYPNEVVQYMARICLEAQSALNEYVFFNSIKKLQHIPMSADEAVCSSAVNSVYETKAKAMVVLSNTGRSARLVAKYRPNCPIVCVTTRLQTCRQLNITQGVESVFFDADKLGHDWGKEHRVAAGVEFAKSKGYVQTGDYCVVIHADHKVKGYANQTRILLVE
Sequence of Glucocorticoid receptor (Homo sapiens) (P04150 whole entry, looked up, the tested form may be a part): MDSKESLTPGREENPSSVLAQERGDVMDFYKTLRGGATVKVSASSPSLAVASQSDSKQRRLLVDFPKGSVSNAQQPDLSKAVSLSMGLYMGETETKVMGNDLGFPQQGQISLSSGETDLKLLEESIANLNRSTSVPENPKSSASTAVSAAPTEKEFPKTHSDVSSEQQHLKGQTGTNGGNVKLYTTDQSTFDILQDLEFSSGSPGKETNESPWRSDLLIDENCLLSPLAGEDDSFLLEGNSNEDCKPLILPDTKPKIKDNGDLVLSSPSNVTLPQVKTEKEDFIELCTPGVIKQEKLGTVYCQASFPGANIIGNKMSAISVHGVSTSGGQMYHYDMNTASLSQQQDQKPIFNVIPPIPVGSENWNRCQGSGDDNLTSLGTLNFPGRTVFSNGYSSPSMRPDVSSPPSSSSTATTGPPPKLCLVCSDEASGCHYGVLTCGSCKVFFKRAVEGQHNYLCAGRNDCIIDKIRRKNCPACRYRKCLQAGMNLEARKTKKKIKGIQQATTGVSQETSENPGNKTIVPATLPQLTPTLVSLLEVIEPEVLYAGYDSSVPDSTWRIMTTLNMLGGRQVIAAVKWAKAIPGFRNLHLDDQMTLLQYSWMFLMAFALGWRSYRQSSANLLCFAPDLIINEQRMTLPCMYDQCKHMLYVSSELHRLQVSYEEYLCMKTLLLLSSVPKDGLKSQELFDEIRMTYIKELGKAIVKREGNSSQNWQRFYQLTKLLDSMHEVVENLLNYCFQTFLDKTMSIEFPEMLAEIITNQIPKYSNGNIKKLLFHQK
Sequence of Alpha-galactosidase A (Homo sapiens) (P06280 whole entry, looked up): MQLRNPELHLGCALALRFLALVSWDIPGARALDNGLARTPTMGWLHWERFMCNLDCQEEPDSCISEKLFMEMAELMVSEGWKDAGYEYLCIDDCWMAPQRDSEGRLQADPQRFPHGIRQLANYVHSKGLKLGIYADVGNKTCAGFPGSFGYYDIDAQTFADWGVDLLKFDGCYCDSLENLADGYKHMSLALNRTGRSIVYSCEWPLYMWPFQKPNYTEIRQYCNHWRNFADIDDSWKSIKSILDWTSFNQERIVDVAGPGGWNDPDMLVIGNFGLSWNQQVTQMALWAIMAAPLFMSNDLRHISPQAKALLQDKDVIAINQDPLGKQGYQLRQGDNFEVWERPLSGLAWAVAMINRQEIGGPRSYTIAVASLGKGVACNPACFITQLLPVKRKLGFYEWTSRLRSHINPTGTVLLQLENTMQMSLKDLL
Sequence of Cytochrome P450 2C19 (Homo sapiens) (P33261 whole entry, looked up): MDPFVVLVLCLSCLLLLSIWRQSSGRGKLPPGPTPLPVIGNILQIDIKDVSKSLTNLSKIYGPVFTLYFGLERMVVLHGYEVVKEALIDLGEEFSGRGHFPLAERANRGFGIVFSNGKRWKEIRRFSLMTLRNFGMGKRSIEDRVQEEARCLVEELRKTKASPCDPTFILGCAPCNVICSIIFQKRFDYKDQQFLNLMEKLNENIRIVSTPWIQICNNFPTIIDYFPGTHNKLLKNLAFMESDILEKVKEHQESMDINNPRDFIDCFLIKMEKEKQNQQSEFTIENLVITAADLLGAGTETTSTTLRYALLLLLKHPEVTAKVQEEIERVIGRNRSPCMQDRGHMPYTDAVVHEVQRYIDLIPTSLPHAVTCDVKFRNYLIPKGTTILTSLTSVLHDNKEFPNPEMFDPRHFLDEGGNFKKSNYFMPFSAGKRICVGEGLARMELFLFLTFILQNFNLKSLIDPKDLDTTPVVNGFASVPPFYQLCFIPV
Sequence of Muscarinic acetylcholine receptor M1 (Rattus norvegicus) (P08482 whole entry, looked up): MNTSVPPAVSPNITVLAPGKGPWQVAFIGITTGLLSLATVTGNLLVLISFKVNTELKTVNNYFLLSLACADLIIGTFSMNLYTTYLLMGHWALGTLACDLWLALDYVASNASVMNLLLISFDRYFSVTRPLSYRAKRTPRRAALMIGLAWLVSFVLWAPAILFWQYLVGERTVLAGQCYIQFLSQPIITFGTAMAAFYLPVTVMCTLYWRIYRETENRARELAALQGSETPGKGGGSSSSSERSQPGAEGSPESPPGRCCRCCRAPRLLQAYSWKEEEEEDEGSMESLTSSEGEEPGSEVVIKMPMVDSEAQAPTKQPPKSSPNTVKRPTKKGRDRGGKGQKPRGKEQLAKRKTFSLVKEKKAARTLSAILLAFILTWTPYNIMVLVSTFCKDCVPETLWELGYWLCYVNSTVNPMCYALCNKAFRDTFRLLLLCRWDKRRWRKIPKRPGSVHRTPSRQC
Sequence of Guanine nucleotide-binding protein G(i) subunit alpha-1 (Homo sapiens) (P63096 whole entry, looked up): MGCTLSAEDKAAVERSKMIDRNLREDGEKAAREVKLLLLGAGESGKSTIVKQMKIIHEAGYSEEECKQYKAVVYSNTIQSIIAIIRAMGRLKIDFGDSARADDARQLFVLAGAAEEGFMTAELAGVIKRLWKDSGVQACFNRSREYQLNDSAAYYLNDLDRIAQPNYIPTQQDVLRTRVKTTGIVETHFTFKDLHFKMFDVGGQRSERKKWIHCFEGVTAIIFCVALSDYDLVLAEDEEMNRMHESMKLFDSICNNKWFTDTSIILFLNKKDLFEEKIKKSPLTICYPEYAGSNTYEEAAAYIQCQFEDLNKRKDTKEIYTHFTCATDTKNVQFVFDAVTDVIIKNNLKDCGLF
Sequence of DNA repair nuclease/redox regulator APEX1 (Homo sapiens) (P27695 whole entry, looked up): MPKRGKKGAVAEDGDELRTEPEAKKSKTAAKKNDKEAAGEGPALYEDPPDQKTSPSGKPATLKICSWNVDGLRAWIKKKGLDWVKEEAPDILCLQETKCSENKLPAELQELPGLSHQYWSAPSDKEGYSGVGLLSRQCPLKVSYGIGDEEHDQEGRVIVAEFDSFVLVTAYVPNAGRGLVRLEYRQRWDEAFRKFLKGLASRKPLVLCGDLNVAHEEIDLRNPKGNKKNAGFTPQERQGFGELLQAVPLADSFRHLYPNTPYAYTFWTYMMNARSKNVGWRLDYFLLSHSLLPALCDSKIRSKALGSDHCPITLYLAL
Sequence of Pyruvate kinase PKM (Homo sapiens) (P14618 whole entry, looked up): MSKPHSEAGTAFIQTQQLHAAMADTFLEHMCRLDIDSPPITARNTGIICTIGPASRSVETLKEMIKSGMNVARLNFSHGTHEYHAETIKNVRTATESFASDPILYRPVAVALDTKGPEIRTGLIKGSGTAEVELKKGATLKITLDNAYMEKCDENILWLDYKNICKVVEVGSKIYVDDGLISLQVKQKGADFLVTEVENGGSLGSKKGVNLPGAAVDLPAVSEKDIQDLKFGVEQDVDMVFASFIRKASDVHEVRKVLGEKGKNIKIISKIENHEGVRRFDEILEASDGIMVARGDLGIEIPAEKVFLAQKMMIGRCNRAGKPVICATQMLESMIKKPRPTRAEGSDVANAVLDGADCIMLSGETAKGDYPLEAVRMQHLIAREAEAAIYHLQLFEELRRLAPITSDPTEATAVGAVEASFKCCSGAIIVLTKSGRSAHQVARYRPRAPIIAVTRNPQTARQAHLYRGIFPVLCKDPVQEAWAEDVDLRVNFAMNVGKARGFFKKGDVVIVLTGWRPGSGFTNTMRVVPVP
Sequence of Cytochrome P450 3A4 (Homo sapiens) (P08684 whole entry, looked up): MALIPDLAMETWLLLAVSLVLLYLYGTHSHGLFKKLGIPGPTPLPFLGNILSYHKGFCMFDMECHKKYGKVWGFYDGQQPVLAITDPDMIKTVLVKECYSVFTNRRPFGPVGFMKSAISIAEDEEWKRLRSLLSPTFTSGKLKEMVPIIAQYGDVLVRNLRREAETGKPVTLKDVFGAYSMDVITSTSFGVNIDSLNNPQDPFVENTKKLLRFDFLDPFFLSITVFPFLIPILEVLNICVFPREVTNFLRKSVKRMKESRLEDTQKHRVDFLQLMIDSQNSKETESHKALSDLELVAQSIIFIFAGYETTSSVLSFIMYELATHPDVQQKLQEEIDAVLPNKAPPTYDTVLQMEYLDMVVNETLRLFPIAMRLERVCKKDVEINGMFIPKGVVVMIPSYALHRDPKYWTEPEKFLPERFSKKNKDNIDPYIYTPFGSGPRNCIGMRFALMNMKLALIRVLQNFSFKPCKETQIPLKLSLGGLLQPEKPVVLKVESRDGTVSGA

As to `Nc1c(S(=O)(=O)O)cc(Nc2ccc(Nc3nc(Cl)nc(Nc4ccc(S(=O)(=O)O)cc4)n3)c(S(=O)(=O)O)c2)c2c1C(=O)c1ccccc1C2=O`, the activity change, negative = inhibition is -21.1% (inactive) in [1] and -0.911% (inactive) in experiment [14] (at 57.5 µM (top of the series)). For the same molecule, the Potency is > 46 µM (inactive) in [2]; > 46 µM (inactive) in experiment [3]; 0.631 µM (active) in experiment [11]; 0.251 µM (active) in [15]; 8.91 µM (active) in experiment [16]; 3.98 µM (active) in experiment [17]. In addition, the Potency entry in [4], in experiment [6], in experiment [7], in experiment [8], in [9] and in experiment [18] was “inactive” in each case. For the same molecule, the molecule was classed as inactive in experiment [5], in experiment [10], in [12] and in [13]. The max response in experiment [14] (measured here: cell count channel max response) is -15%; in experiment [14] (measured here: lipid channel max response) it was -16.5%.

For the origin of these results see PubChem BioAssay (NCATS).
